Results on 25 compounds are retold here after PubChem BioAssay (NCATS).

Each structure is given as a SMILES string. Records with an inconclusive call do not appear. Unmarked numbers belong to inactive results. Calls of active or inactive are those of the source. Unless noted, calls come from the whole dose curve; as a rule, active = well fitted curve in the direction sought with a large enough effect; inconclusive = small, poorly fitted or top-dose-only effect, or another doubt; inactive = no such curve, though single readings can be large; an effect the other way counts as inactive or inconclusive.

Experiment [1] concerns the target ATP-dependent 6-phosphofructokinase (Trypanosoma brucei brucei) (UniProt O15648). Briefly: qHTS Assay to Find Inhibitors of T. brucei phosphofructokinase: hit validation (AID 492961).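 Note: luminescence reports ADP formed as PFK phosphorylates fructose-6-phosphate with ATP; % is set by controls: 0 for no effect and ±100 for the full control effect.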 In outline:
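In this biochemical qHTS validation, titrated compounds were tested against 1.25 nM PFK with 0.1 mM ATP and 0.5 mM F6P. Percent activity came from controls lacking or containing enzyme.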
Background: In qHTS, concentration-response curves come from the screen itself.

Experiment [2] deals with Ferritin light chain (Equus caballus) (UniProt P02791). Briefly: qHTS Validation Assay for Identification of Novel General Anesthetics (AID 2323). Note: % is set by controls: 0 for no effect and ±100 for the full control effect. In outline:
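Apoferritin from horse spleen (10 uM) was mixed with 1-aminoanthracene at 50% saturation in PBS, then compounds were added. After 10 min at room temperature, fluorescence was read (ex 380 nm, em 535 nm) and normalized to free-probe and complex controls.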

The target in experiment [3] is Endonuclease 4 (Escherichia coli (strain K12)) (UniProt P0A6C1). Briefly: Counterscreen for APE1 Inhibitors: qHTS Validation Assay for Inhibitors of Endonuclease IV (AID 1708). Note: % is set by controls: 0 for no effect and ±100 for the full control effect. In a few lines: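 The reaction buffer contained 50 mM Tris-HCl pH 7.5, 50 mM NaCl, 2 mM MgCl2, 1 mM DTT and 0.01% Tween-20. Incision of a 50 nM fluorophore/quencher THF substrate by 2 nM enzyme was measured kinetically.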
Background: A counterscreen serves to expose hits that act by an unwanted route or on another target.

In experiment [4] the target is Muscarinic acetylcholine receptor M1 (Rattus norvegicus) (UniProt P08482). Briefly: qHTS Assay for Antagonists of Acetylcholine Muscarinic M1 Receptor: Kinetic Measurement of Intracellular Calcium Response (AID 943).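 For activity change, negative = inhibition: Fluo-4 calcium signal as peak divided by basal fluorescence over 4 min.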 Note: nearly all actives have a fitted effect of over 75% in size. Note: potency is the fitted concentration of half-maximal effect. In outline:
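Quantitative HTS in CHO-M1 (rat receptor) cells: 10 min compound exposure ahead of 100 nM carbachol, Fluo-4 fluorescence followed 4 min, value expressed as peak-to-basal ratio.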

Experiment [5] shares this target. Briefly: qHTS Assay for Antagonists of Acetylcholine Muscarinic M1 Receptor: Measurement of IP-One Response (AID 944). Note: nearly all actives have a fitted effect of over 75% in size. In outline: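 Antagonism was measured as loss of carbachol-driven (EC80) IP1 accumulation in CHO cells carrying rat M1, using a homogeneous IP-One TR-FRET kit read at 620 and 665 nm.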
In experiment [6] the target is Mitogen-activated protein kinase 10 (Mus musculus) (UniProt Q61831). Briefly: JNK3 AlphaScreen Assay (AID 530; active = well fitted curve in either direction with a large enough effect, not every such curve was filed as active;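 note: kinase came from lysate of stimulated human HepG2 cells; signal reports phosphorylation of biotinylated GST-cJun 1-79 at Ser73 with 10 µM ATP; % is set by controls: 0 for no effect and ±100 for the full control effect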). In outline: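 Kinase buffer: 20 mM Tris-HCl pH 7.6, 10 mM MgCl2, 1 mM DTT, 0.1 mM Na3VO4, 0.01% Tween-20; ATP 10 uM. Substrate biotin-GST-cJun(1-79), enzyme from activated HepG2 lysates. Detection by Ser73 phospho-antibody AlphaScreen.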
Background: Alpha assays give light when donor and acceptor beads are brought close together.

Experiment [7] has as its target 3',5'-cyclic-AMP phosphodiesterase 4B (Homo sapiens) (UniProt Q07343). Briefly: qHTS Assay for Inhibitors of PDE-IV (AID 607; active = well fitted activation curve with a large enough effect in the main read-out, with a control signal flat, not every such curve was filed as active; note: potency is the fitted concentration of half-maximal effect). In a few lines:
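Live HEK293 cells with a modified cyclic nucleotide-gated (CNG) channel report intracellular cAMP via membrane-potential dye fluorescence (ex 535/em 590 nm). Endogenous PDE-IV was targeted. Compounds were tested at up to 22.9 uM final; RO 20-1724 100 uM served as control.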

The nature of experiment [8]: qHTS Assay for Identification of Small Molecule Antagonists for NFkB Signaling Pathway (AID 895; active = well fitted inhibition curve with a large enough effect in the signal ratio, with a control signal flat, not every such curve was filed as active; the % refers to the signal ratio; note: potency is the fitted concentration of half-maximal effect). In a few lines:
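Beta-lactamase reporter read-out (460 and 530 nm emission ratio, 405 nm excitation, 2 hrs substrate loading RT) after 5 hr stimulation with 10 pM TNF alpha in compound-treated NFkB-bla ME-180 cells in low-serum medium.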

For experiment [9], the target named is Voltage-gated inwardly rectifying potassium channel KCNH2 (Homo sapiens) (UniProt Q12809). Briefly: qHTS Assay for Small Molecule Inhibitors of the Human hERG Channel Activity (AID 588834).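 Note: lower thallium flux fluorescence means stronger hERG block; nearly all actives have a fitted effect of over 50% in size.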 Note: potency is the fitted concentration of half-maximal effect. In a few lines:
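Cells were infected with hERG-BacMam virus for 4 hrs at room temperature, grown overnight, then seeded at 2000/well. After dye loading and roughly 10 min compound treatment, thallium influx was triggered and fluorescence recorded.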

Experiment [10] can be described thus: NFAT Signaling Pathway (AID 444; active = well fitted curve in either direction with a large enough effect, not every such curve was filed as active). As to conditions: Jurkat NFAT-bla M1, carbachol, beta-lactamase ratio, 5 h. In outline:
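Read-out: CCF4 FRET ratio (460 nm/530 nm) after 1 h RT dye loading, used for %activity and AC50 from titration series. Cells: Jurkat NFAT-β-lactamase/M1 line, treated with compound plus 1 uM carbachol for 5 h, 37 °C.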

Experiment [11] is described as follows: qHTS Assay for Identification of Small Molecule Agonists for Thrombopoietin (TPO) Signaling Pathway (AID 917). Note: % is set by controls: 0 for no effect and ±100 for the full control effect. In outline:
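Quantitative HTS for pathway activators: compounds were pin-transferred onto IL-3-starved Ba/F3 cells expressing human TPO receptor, TPO was added at its EC50 (26 pM final), and after 24 hrs at 37 C reporter luciferase was measured.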

Another experiment has as its system ATS95. Briefly: qHTS profiling for inhibitors of Plasmodium falciparum proliferation (AID 504749). Note: nearly all actives have a fitted effect of over 60% in size. Note: potency is the fitted concentration of half-maximal effect. The note with it: P. falciparum in erythrocytes, SYBR Green DNA, 72 h; series mostly up to 28.7 µM. In outline: (§1)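 In a 72 h erythrocytic culture (37 C, humidified, 5% CO2) at 2.5% hematocrit and 0.3% starting parasitemia, compounds were tested; SYBR Green I in detergent lysis buffer stained parasite DNA overnight.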

Another experiment relates to C2A. The description is as above. As to conditions: P. falciparum in erythrocytes, SYBR Green DNA, 72 h; series mostly up to 28.7 µM. In a few lines: as §1
The next experiment concerns CP217. Described as above. As to conditions: P. falciparum in erythrocytes, SYBR Green DNA, 72 h; series mostly up to 28.7 µM. In outline:
as §1

The subject of a further experiment is CP237. Described as above. As to conditions: P. falciparum in erythrocytes, SYBR Green DNA, 72 h; series mostly up to 28.7 µM. In a few lines:
as §1

In a further experiment the test system is CP252. The description is as above. The note with it: P. falciparum in erythrocytes, SYBR Green DNA, 72 h; series mostly up to 28.7 µM. In outline: as §1
Another experiment relates to CP286. The experiment is described as above. As to conditions: P. falciparum in erythrocytes, SYBR Green DNA, 72 h; series mostly up to 28.7 µM. In outline: as §1
The test system of another experiment is ECU. The description is as above. The note with it: P. falciparum in erythrocytes, SYBR Green DNA, 72 h; series mostly up to 28.7 µM. In a few lines: as §1
In another experiment the test system is SC27B. The description is as above. As to conditions: P. falciparum in erythrocytes, SYBR Green DNA, 72 h; series mostly up to 28.7 µM. In a few lines:
as §1

The next experiment has as its system TAB165. The experiment is described as above. As to conditions: P. falciparum in erythrocytes, SYBR Green DNA, 72 h; series mostly up to 28.7 µM. In outline:
as §1

Where [12] appears, read: at 7.69 µM (top of the series) unless noted.

Chain of Muscarinic acetylcholine receptor M1 (Rattus norvegicus) (P08482 whole entry, looked up): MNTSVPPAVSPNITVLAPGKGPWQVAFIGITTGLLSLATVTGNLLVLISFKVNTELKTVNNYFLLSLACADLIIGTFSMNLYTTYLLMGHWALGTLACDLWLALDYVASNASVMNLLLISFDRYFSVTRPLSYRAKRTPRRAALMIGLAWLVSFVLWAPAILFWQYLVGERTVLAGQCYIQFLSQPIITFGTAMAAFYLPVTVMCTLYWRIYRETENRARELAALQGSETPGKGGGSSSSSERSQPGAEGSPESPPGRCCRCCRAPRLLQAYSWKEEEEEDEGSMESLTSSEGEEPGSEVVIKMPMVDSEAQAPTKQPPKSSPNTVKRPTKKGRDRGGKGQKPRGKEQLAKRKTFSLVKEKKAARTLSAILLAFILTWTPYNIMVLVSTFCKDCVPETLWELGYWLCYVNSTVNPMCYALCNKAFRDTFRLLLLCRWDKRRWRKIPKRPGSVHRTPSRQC
Chain of ATP-dependent 6-phosphofructokinase (Trypanosoma brucei brucei) (O15648 whole entry, looked up): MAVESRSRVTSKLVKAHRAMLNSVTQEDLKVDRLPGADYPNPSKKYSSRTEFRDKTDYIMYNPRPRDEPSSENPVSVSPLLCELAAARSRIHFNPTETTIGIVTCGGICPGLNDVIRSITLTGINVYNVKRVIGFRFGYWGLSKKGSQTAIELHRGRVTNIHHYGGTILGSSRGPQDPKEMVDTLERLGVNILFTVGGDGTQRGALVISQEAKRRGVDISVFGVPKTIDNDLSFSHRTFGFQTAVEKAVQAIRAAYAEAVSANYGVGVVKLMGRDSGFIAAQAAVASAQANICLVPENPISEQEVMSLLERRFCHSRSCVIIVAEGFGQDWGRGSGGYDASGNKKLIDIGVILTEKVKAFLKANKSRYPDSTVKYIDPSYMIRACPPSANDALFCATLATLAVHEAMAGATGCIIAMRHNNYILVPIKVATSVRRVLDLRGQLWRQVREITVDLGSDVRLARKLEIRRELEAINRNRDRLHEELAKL
Chain of 3',5'-cyclic-AMP phosphodiesterase 4B (Homo sapiens) (Q07343 whole entry, looked up): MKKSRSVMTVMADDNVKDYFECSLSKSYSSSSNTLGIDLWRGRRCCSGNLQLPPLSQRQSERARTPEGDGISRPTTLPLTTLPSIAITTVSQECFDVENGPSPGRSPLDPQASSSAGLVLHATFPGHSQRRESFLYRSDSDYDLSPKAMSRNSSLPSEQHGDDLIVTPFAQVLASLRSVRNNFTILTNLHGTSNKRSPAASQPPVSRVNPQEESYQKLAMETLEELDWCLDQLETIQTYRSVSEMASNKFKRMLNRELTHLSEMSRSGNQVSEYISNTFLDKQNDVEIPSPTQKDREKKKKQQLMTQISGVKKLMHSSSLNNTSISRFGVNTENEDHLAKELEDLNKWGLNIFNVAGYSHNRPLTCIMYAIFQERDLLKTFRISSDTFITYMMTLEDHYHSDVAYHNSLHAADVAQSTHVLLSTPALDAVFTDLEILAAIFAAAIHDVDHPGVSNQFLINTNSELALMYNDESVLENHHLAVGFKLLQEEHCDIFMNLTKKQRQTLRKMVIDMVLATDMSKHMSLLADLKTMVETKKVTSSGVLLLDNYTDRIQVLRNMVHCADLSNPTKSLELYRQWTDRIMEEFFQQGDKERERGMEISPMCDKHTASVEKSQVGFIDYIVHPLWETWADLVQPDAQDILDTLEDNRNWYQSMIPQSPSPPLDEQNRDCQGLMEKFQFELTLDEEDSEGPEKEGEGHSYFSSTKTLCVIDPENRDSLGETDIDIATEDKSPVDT
Chain of Ferritin light chain (Equus caballus) (P02791 2-175 limits assumed): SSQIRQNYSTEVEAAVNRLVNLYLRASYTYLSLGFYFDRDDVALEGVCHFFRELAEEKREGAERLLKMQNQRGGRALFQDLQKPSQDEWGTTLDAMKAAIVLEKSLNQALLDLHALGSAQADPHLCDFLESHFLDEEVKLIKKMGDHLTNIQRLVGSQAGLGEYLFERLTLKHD
Chain of Voltage-gated inwardly rectifying potassium channel KCNH2 (Homo sapiens) (Q12809 whole entry, looked up): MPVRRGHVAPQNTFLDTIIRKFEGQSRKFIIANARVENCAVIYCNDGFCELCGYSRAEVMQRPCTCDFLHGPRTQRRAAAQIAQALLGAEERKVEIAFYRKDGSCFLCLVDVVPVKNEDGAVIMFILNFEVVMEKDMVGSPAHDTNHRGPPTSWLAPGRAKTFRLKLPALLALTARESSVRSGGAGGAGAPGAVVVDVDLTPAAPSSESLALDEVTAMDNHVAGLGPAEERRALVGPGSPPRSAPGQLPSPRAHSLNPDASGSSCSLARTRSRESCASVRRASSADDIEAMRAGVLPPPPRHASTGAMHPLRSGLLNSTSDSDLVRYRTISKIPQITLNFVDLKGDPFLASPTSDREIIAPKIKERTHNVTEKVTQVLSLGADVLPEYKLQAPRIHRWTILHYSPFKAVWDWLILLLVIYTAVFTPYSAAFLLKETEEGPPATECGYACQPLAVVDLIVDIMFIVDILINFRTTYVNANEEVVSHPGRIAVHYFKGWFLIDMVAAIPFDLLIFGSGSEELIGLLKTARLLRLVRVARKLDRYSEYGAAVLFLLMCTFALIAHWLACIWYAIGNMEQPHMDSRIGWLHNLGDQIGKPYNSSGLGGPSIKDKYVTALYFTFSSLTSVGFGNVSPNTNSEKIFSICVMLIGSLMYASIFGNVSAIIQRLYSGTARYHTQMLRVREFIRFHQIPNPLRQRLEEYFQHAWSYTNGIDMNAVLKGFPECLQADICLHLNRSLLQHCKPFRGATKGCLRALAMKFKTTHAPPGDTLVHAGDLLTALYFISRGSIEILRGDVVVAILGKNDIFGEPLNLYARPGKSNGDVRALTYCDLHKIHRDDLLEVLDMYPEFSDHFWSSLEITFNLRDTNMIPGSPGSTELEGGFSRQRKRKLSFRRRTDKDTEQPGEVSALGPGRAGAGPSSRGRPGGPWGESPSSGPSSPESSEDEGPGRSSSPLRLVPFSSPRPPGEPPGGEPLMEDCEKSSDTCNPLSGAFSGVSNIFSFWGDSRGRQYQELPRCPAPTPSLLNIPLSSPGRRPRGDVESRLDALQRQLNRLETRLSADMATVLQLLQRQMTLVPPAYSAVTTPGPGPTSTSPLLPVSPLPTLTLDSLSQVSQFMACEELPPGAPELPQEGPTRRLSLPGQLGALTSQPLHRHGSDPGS

As to `CC(C)n1c(/C=C/[C@H](O)C[C@H](O)CC(=O)O)c(-c2ccc(F)cc2)c2ccccc21`, the compound was classed as inactive in experiment [1].

For the compound `CNC(=O)[C@H]1O[C@@H](n2cnc3c(NCc4cccc(I)c4)ncnc32)[C@H](O)[C@H]1O`, the compound was called inactive in [2].

With `CN1C2CCC1CC(NC(=O)c1nn(C)c3ccccc13)C2` (stereo unspecified), the compound was classed as inactive in experiment [3].

In the case of `OC[C@H]1O[C@@H](n2cnc3c(NCCc4ccccc4)ncnc32)[C@H](O)[C@H]1O`, the Potency result in [4] and in experiment [5] was “inactive” throughout.

Take `Nc1nc(Nc2ccccc2)nc2c1ncn2[C@@H]1O[C@H](CO)[C@H](O)[C@H]1O`: the call in experiment [3] was inactive.

Take `Nc1ncnc2c1ncn2[C@@H]1O[C@H](C(=O)NC2CC2)[C@H](O)[C@H]1O`: the result in [3] was inactive.

For the compound `N=C1Sc2ccccc2C2=NCCCN12`, the call in [6] and in experiment [2] was inactive. Moreover, the Potency entry in experiment [7] and in experiment [5] was “inactive” each time. Moreover, the Potency in experiment [8] is 2 µM (active).

In the case of `Nc1nc(SCc2ccc([N+](=O)[O-])cc2)c2ncn([C@@H]3O[C@H](CO)[C@H](O)[C@H]3O)c2n1`, the call in experiment [3] was inactive.

For `Nc1ncnc2c1nc(Sc1ccc(Cl)cc1)n2[C@H]1O[C@@H]2COP(=O)(O)O[C@H]2[C@@H]1O`, in [3], the call was inactive. Further, in [9], the Potency result is “inactive”.

As to `COc1cc(=O)n(C)c2c(OCC(O)C(C)(C)O)cccc12` (stereo unspecified), the compound was called inactive in experiment [3]. Moreover, in [9], the Potency result is “inactive”.

On to `CCn1c(=O)c2[nH]c(-c3ccccc3)nc2n(CC)c1=O`, for which, in experiment [10] (setting [12]), the activity change, negative = inhibition was 15.8% [at 38 µM]. In [7], the Potency is 2 µM (active). In addition, the Potency result in experiment [8] and in [5] was “inactive” throughout. In addition, in experiment [3], the compound was classed as inactive.

Turning to `NCCNC(=O)c1ccc(Cl)cc1`, the activity change, negative = inhibition in experiment [10] (setting [12]) was 9.25% [at 38 µM]. The compound was classed as inactive in experiment [6] and in experiment [11]. Also, the Potency entry in experiment [7] and in experiment [5] was “inactive” in each case.

For the compound `CN1C(=O)CCC1c1cccnc1` (stereo unspecified), the compound was called inactive in [1]. In addition, the Potency result in the experiment on ATS95, with C2A, in the experiment with CP217, with CP237, in the experiment on CP252 and in the experiment with CP286 was “inactive” throughout. In addition, the Potency entry in the experiment on ECU, with SC27B and in the experiment on TAB165 was “inactive” throughout.

With `O=C(O)CC[C@H](NC(=O)c1ccccc1C(=O)O)C(=O)O`, in [2], the result was inactive. Moreover, the Potency entry in experiment [9] is “inactive”.

As to `OC[C@H]1O[C@@H](n2cnc3c(N[C@H]4CC5CCC4C5)ncnc32)[C@H](O)[C@@H]1O` (stereo partly specified), the result in experiment [3] was inactive.

On to `NC(=O)C1=CN(C2OC(COP(=O)(O)OP(=O)(O)OC[C@H]3O[C@@H](n4cnc5c(N)ncnc54)[C@H](OP(=O)(O)O)[C@H]3O)C(O)C2O)C=CC1` (stereo partly specified), for which the call in [3] and in [2] was inactive.

Take `O=C(Cc1ccc(Cl)c(Cl)c1)OCCN1CCCC1`: the activity change, negative = inhibition in experiment [10] (setting [12]) is -14.7% [at 38 µM]. Moreover, the call in [6], in [11] and in experiment [2] was inactive. Further, the Potency result in [7] and in experiment [8] was “inactive” in each case. Moreover, the Potency in experiment [4] is 14.1 µM (active).

As for `CN=C(N)NCCCC(N)C(=O)O` (stereo unspecified), the compound was called inactive in experiment [1]. The Potency result in the experiment with ATS95, with C2A, with CP217, in the experiment on CP237, in the experiment on CP252 and in the experiment on CP286 was “inactive” in each case. Also, the Potency result in the experiment with ECU, in the experiment on SC27B and with TAB165 was “inactive” in each case.

Regarding `NCCC(=O)NCCc1cnc[nH]1`, the activity change, negative = inhibition in [10] (at 17.2 µM (top of the series)) is -0.872%; in experiment [10] (at 38 µM (top of the series)), 2.63%. The compound was classed as inactive in experiment [6] and in [11]. In addition, the Potency result in [8], in [4], in experiment [5] and in [9] was “inactive” throughout.

For the compound `CC(=O)[C@@]1(O)CC[C@H]2C3CCC4=CC(=O)CC[C@]4(C)C3CC[C@@]21C` (stereo partly specified), the outcome in experiment [2] was inactive.

Turning to `CC(=O)O[C@H]1C[C@@H]2CCC3C(CC[C@@]4(C)[C@H]3C[C@H]([N+]3(C)CCCCC3)[C@@H]4OC(C)=O)[C@@]2(C)C[C@@H]1[N+]1(C)CCCCC1` (stereo partly specified), the Potency entry in experiment [9] was “inactive”.

Turning to `C[C@]12CCC(=O)C=C1CC[C@@H]1C2[C@@H](O)C[C@@]2(C)[C@H]1CC[C@]2(O)C(=O)CO` (stereo partly specified), the compound was classed as inactive in experiment [3].

In the case of `N=C(N)SCCc1cccc(CCSC(=N)N)c1`, the compound was called inactive in [6] and in experiment [11]. For the same compound, the Potency result in experiment [7] and in experiment [8] was “inactive” throughout. For the same compound, in experiment [4], the Potency is 4.47 µM (active).

As for `CN1CCc2cc(Cl)c(O)cc2C(c2ccccc2)C1` (stereo unspecified), the Potency in experiment [9] is 10 µM (active).

As for `CC(C)(C)[C@]1(O)CCN2CC3c4ccccc4CCc4cccc(c43)[C@@H]2C1` (stereo partly specified), the compound was called inactive in experiment [1]. Further, the Potency in the experiment with ATS95 is 10 µM (active); in the experiment with C2A it was 11.2 µM (active); in the experiment on CP217 it was 8.91 µM (active); with CP237 it was 11.2 µM (active); with CP252, 10 µM (active); with CP286, 8.91 µM (active). Besides, the Potency was 14.1 µM (active) with ECU, 7.94 µM (active) in the experiment on SC27B and 11.2 µM (active) with TAB165.
